From PubChem
DRD3 agonist = activates the human D3 dopamine receptor; D3R DiscoveRx beta-arrestin cells, luminescence, 90 min; max activation, %; actives 0.58% (n = 410,000); AID 652048; in the data active = max activation above about 30%; also: 0% is about no effect
Target sequence (P35462 whole entry, looked up): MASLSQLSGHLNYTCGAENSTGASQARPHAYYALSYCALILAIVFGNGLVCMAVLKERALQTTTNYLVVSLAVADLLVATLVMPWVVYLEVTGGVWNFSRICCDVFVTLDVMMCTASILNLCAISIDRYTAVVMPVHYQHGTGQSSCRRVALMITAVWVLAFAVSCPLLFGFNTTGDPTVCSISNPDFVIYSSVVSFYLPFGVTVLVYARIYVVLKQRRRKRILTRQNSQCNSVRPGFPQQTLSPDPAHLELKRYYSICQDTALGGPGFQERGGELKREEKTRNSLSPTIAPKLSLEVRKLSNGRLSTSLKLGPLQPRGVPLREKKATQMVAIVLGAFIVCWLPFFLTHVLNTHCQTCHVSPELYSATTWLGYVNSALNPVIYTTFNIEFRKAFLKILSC
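Cells at 1500/well, incubated overnight, then treated with pinned compounds (dopamine as control) for 90 min at 37 degrees C. DiscoveRx reagent added for 30 - 60 minutes at room temperature; luminescence read.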
Integrin act MD = activates integrin-mediated alleviation for muscular dystrophy; actives 0.064% (n = 350,000); alpha7betagal myoblasts, beta-gal FDG fluorescence, 48 h; Potency, µM (highest dose often 38.3 µM), for inactives: at the highest dose activation, most hits filed as activators; AID 624291; active = well fitted activation curve with a large enough effect; inconclusive = small, poorly fitted or top-dose-only effect; inactive = no such curve, though single readings can be large or run the other way;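 also: potency is read from the fitted curve at half-maximal effect; 100% = response of the positive control SU9516; nearly all actives have a fitted effect of over 60% in size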
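alpha7betagal+/- myoblasts (passage 13, 250/well) treated 48 h at 37C with compounds at 1:260 dilution of DMSO stock. Lysed, then beta-galactosidase activity read as FDG fluorescence (ex 480/em 540) after 30 min, with pre-read for autofluorescence.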
D3 antag = blocks the human D3 dopamine receptor | P35462 | D3R cells, DiscoveRx beta-arrestin luminescence, antagonist mode; hits give low values | max response, negative = inhibition, % | actives 2.5% (n = 360,000) | AID 652054; in the data active = max response below about -50%; inconclusive = no clear call, values can overlap the other calls; also: % is scaled to controls: 0 for no effect and ±100 for the full control effect
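Cells plated overnight at 1500 cells/well, then exposed to library compounds with dopamine controls for 90 minutes at 37 degrees C. DiscoveRx reagent added for 30–60 minutes at room temperature; luminescence read, quantitative HTS format.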
* marks the source's active call; other numbers are inactive results; ? = inconclusive; nt = no result given; ! = a repeat was not active; [ ] = remark or other dose. Most compounds without a hit are left out; they make up all but 2.9% or so of the library.

SMILES | DRD3 agonist | Integrin act MD | D3 antag
O=C(C1CCCN(Cc2ccc(Cl)cc2)C1)N1CCCCC1 (centres undefined) | -12.0 | -10.5% | -9.4
COc1ccccc1C(CNc1ncnc2sc(C)c(C)c12)N(C)C (centres undefined) | -12.0 | -44.5% | -5.5
CC(C)(C)NC(=O)c1ccc2c(c1)N(CC(=O)NC1CCCC1)C(=O)C(C)(C)O2 | -16.8 | -8.4% | -27.2
Oc1ccc2ccccc2c1/C=C/c1ccc2c(Br)cc(Br)c(O)c2n1 | -16.8 | -21.7% | -103.6*
O=S(=O)(Nc1nc2ccccc2s1)c1ccc(Cl)nc1 | 1.6 | -46.7% | -8.7
CCOc1ccc(/C=C2\SC(=S)N(CCC(=O)O)C2=O)cc1 | 2.3 | 14.9% | 2.9
Cc1cccc(C)c1NC(=O)c1ccc2sc([C@H]3C[C@H](O)[C@@H](CO)O3)nc2c1 | -6.2 | nt | -25.4
O=C(Oc1ccccc1Cl)c1cc(-c2ccc3c(c2)OCCO3)on1 | -2.3 | nt | nt
COc1cc(CN2CCC(C(=O)NC(c3ccccc3)c3ccsc3)CC2)cc(OC)c1 (centres undefined) | -19.4 | nt | ?
Cc1cccc(C)c1OC(=O)Cc1ccccc1[N+](=O)[O-] | 5.3 | -28.9% | -24.0
O=C(NCCc1ccccc1)c1n[nH]c(=O)c2ccccc12 | -7.9 | ? | -15.9
N#Cc1ncc(C(F)(F)F)cc1Sc1ccc(N)cc1 | 1.2 | 10.4% | 8.2
O=C(N/N=C/c1cc(Br)ccc1O)C(=O)Nc1ccccc1OC(F)(F)C(F)F | 48.5* | -18.4% | 14.0
Cc1c(/C=N\NC(=O)C2COc3ccc(C(C)(C)C)cc3O2)c2ccccc2n1C (centres undefined) | 58.5* | -12.2% | 19.4
CC1(C)Cc2nc3sc4c(=O)n(Cc5ccccc5)cnc4c3cc2CS1 | 0.7 | 1.2% | -65.5*
COC(=O)CN(n1cnnc1)S(=O)(=O)c1ccc(C)cc1 | 0.0 | 2.2% | -54.4*
Cc1ccc(NC(=O)NC2CCCCCCC2)cc1C | -7.0 | -20.6% | -4.2
O=[N+]([O-])c1cccc(/C=C/c2nc(C=Nc3ccccc3)c(O)o2)c1 | 31.4* | -4.5%[7.66 µM] | 30.6
Cc1cccn2c(=O)nc(SCC(=O)N3CC(C)OC(C)C3)nc12 (centres undefined) | 4.0 | 20.8% | 15.8
O=C(NCCN1CCC(Cc2ccccc2)CC1)C1CCCN(S(=O)(=O)c2cnc[nH]2)C1 (centres undefined) | -15.0 | 1.5% | -77.5*
COc1ccccc1N=Nc1nc(-c2ccccc2)c(-c2ccccc2)[nH]1 | -30.0 | ? | -74.9*
CN(Cc1c(F)cccc1Cl)C(=O)c1cccc(S(=O)(=O)NCc2ccccc2)c1 | 2.4 | 0.5% | 9.9
COc1cnc(-c2ccccn2)nc1N(C)C | -31.5 | -30.0% | ?
Clc1ccc(SCCN2CCNCC2)cc1 | 3.7 | -39.7% | -0.9
COc1ccc(NC(=O)CCN2CCN(C/C=C/c3ccccc3)CC2)cc1 | -9.0 | 2.1% | -11.7
SMILES | DRD3 agonist | Integrin act MD | D3 antag
CCCCC(CCc1ccccn1)C(=O)c1ccccc1 (centres undefined) | -7.2 | 4.9% | -3.0
O=C(/C=C/c1ccccc1)Nc1ccc(S(=O)(=O)N2CCOCC2)cc1 | 0.4 | 23.1% | -0.8
CC(C)(C)[C@H]1C=C(C(=O)N2CCOCC2)O[C@@H](OCc2ccc(CO)cc2)C1 | -34.6 | -0.6% | -51.8*
CC(C#N)(NC(=O)COC(=O)c1ccccc1NCCO)C1CC1 (centres undefined) | 13.5 | 13.1% | -7.5
Cc1cc(SCc2ccc([N+](=O)[O-])cc2)nc(=O)[nH]1 | 0.6 | ? | 18.0
CCOCCCNC(=O)c1ccc(CN2CCc3ccccc3C2)cc1 | -2.3 | -14.7% | -92.3*
CN(C)C(=O)Oc1ccc[n+](C)c1 | 0.3 | nt | 44.0
COc1ccc(CN(CC(=O)NCc2ccccc2)C(=O)CCC(=O)Nc2ccccn2)cc1 | -0.9 | 39.4% | -24.8
Cc1cc2ccccc2c(=O)n1CC(=O)NCCC1=CCCCC1 | -6.0 | 4.5% | -16.0
Cc1ccc(-c2nc(NCc3ccco3)c3ccccc3n2)cc1 | -0.4 | -13.7% | 9.5
OCCNc1nc(N2CCN(c3ccccc3)CC2)nc2ccccc12 | -13.8 | -50.9% | -10.7
C=CCn1c(SCc2c(C)noc2C)nc2cc(C(=O)O)ccc2c1=O | 35.6* | -21.7% | 8.5
O=C(NCCCN1CCOCC1)NC1CCCCC1 | 2.1 | 5.2% | -22.9
O=C1c2ccccc2C(=O)N1CCOc1cccc(Br)c1 | -10.8 | 14.7% | 13.0
CCOC(=O)C1=C(Cn2cnc3ccccc32)NC(=O)NC1c1ccc(Cl)cc1 (centres undefined) | 31.6* | -32.1%[7.66 µM] | 27.8
CC1CCN(CC(O)CN2c3ccccc3Sc3ccccc32)CC1 (centres undefined) | 0.9 | 3.1% | -102.6*
Cc1nc(Nc2ccccc2Br)c2nnn(Cc3ccccc3)c2n1 | -3.4 | -17.7% | 16.1
Cc1sc2ccccc2[n+]1CC(=O)O | -11.2 | 5.4% | -18.5
COc1ccc(N(C)S(=O)(=O)c2cccc(C(=O)NCC(c3cccs3)N(C)C)c2)cc1 (centres undefined) | -28.4 | 0.0% | -67.0*
Cc1csc(C2=C(O)CN(CCc3ccccc3)C2=N)n1 | -25.5 | 9.5% | -5.2
CC(CCN1CCN(c2ccccn2)CC1)c1ccccc1 (centres undefined) | 6.4 | -8.9% | ?
COc1ccc2cc([C@H](C)CO)ccc2c1 | -2.2 | nt | nt
Cc1ccc(NC(=O)C[n+]2cc(-c3ccc(C)cc3)n3c2CCC3)cc1 | -28.8 | 0.6% | -65.5*
O=C(NCCCN1CCOCC1)C1CCN(S(=O)(=O)c2c(Cl)cccc2Cl)CC1 | 10.7 | -30.7% | 15.8
CCCSc1nsc(NC(=O)C(c2ccccc2)c2ccccc2)n1 | -8.9 | -40.3% | -70.9*
SMILES | DRD3 agonist | Integrin act MD | D3 antag
O=C(COc1cccc2ccccc12)NNC(=O)Nc1ccccc1 | -26.1 | -19.5% | ?
Cc1ccc(S(=O)(=O)Nc2ccc3nc(-c4ccc(F)cc4)oc3c2)cc1 | 6.6 | nt | nt
CCn1cc(C2=NC(CCSC)CO2)c2ccccc21 (centres undefined) | -4.9 | 0.0% | -14.5
FC(F)(F)c1cnc(-n2cc[nH]c2=S)c(Cl)c1 | -9.8 | -7.2% | -7.1
COc1ccc(CN2CC(COCc3ccccc3)Oc3ccccc3S2(=O)=O)cc1 (centres undefined) | 40.9* | -2.0% | 0.0
CC[C@@H](C)[C@@H]1CN([C@@H](C)CN2CCC[C@H]2CN2C(N)=NC[C@@H]2Cc2ccccc2)C(=N)N1CCc1ccc(Cl)c(Cl)c1 | -47.6 | 18.3% | -66.2*
COc1ccc(N=c2ssnc2Cl)cc1 | -6.0 | -15.4% | -55.2*
O=C(OCC(O)CO)c1ccccc1Nc1ccnc2cc(Cl)ccc12 (centres undefined) | 46.0*! | nt | 48.6
Cc1ccc2[nH]c3c(=O)n(CC(=O)Nc4ccccc4N4CCN(C)CC4)ncc3c2c1 | -18.0 | -58.3% | -54.8*
COc1ccc(CN2CCc3ccc(NC(=O)CCc4ccccc4OC)cc3C2)c(O)c1 | -15.2 | -37.7% | -14.6
CC(=O)C1=C(O)C(=O)N(Cc2cccnc2)C1c1ccc(Cl)cc1 (centres undefined) | 34.5* | 12.3% | -50.3*
COc1ccc(CNC(=O)CCc2c(C)c3ccc(OC)c(C)c3oc2=O)cc1OC | 6.8 | nt | nt
CCN(CCCNC(=O)CCCCn1c(=O)[nH]c2ccccc2c1=O)c1ccccc1 | 2.6 | -35.0% | -1.1
O=C(N/C(C(=O)N1CCOCC1)=C(\Sc1ncccn1)c1ccccc1)c1ccccc1 | 8.4 | 6.2% | 15.3
O=C(O)c1cccc(N2C(=O)c3ccc(Oc4ccc(Cl)cc4)cc3C2=O)c1 | 2.4 | 11.9% | -3.4
